Active and inactive are the calls of the source.
What was measured:
[1] = binders of probe aFSTL3 on microarray, primary screen, stem cell growth factor project, biochemical, small-molecule microarray, fluorescence 635/667 (AID 1064); conditions: higher = more signal;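 also: measures binding of the biotinylated anti-FSTL3 antibody to printed compounds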
[2] = binders from COS7 lysate, DM2A8 probe, primary screen, torsin A project, cell lysate, small-molecule microarray, fluorescence 635/667 (AID 1065); conditions: higher = more signal, COS7 lysate expressing mutant human TOR1A
[3] = binders of probe aFGF2 on microarray, primary screen, stem cell growth factor project, biochemical, small-molecule microarray, fluorescence 635/667 (AID 1067); conditions: higher = more signal;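 also: measures binding of biotinylated aFGF2 protein to printed compounds on slides; z-score merges feature fluorescence and signal-to-noise across triplicate slides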
[4] = binders of probe aFGF10 on microarray, primary screen, stem cell growth factor project, biochemical, small-molecule microarray, fluorescence 635/667 (AID 1071); conditions: higher = more signal;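 also: score merges 667 nm spot intensity and signal to noise from triplicate slides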
[5] = biological target: Neurogenic locus notch homolog protein 2 (Homo sapiens) (UniProt Q04721); test: Notch2 binders on small-molecule microarrays, primary screen, biochemical, small-molecule microarray, 635 nm fluorescence, stem cell growth factors (AID 1073); conditions: Notch2 binding, higher = more signal
[6] = biological target: Pro-neuregulin-1, membrane-bound isoform (Homo sapiens) (UniProt Q02297); test: NRG1 binders on small-molecule microarrays, primary screen, psychiatric disease protein project, biochemical, small-molecule microarray, fluorescence 635/667 (AID 1075); conditions: NRG1 binding, 635 nm fluorescence, higher = more signal;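 also: score combines 667 nm spot fluorescence with signal to noise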
Chain of Pro-neuregulin-1, membrane-bound isoform (Homo sapiens) (Q02297 whole entry, looked up, the tested form may be a part, canonical isoform): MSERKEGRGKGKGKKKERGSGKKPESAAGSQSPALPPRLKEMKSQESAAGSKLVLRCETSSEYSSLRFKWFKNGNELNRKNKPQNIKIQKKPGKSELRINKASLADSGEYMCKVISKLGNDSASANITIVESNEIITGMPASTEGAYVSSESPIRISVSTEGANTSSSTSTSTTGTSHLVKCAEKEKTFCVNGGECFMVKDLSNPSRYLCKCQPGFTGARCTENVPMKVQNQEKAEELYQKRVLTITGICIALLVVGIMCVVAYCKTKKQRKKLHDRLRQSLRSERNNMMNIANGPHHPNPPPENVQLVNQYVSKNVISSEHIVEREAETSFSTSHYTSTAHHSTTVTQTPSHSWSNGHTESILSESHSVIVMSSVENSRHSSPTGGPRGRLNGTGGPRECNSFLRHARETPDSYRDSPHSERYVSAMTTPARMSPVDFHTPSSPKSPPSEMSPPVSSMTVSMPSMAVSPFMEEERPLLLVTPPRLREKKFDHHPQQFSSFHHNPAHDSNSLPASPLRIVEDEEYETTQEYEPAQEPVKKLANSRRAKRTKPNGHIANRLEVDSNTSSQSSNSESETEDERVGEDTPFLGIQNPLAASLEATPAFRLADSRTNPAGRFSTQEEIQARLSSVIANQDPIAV

[7] = test system: Neuregulin-1 EGF-like domain; test: binders of neuregulin-1 EGF-like domain, primary screen, biochemical, small-molecule microarray, 635 nm fluorescence (AID 1081); conditions: small-molecule microarray binding, higher = more signal;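 also: binding of the protein to compounds printed on small-molecule microarray slides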
[8] = FRG1 promoter luciferase signal modulators, primary screen, FRG1 inhibition for FSHD, cell-based, C2C12 myotubes, firefly/Renilla luciferase, luminescence (AID 1084); conditions: higher = more signal, called active from +8 up or from −8 down
[9] = binders of probe aFST on microarray, primary screen, stem cell growth factor project, biochemical, small-molecule microarray, fluorescence 635/667 (AID 1086); conditions: higher = more signal;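 also: score merges 667 nm fluorescence with signal-to-noise of each printed compound spot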
[10] = binders of probe aHhip on microarray, primary screen, stem cell growth factor project, biochemical, small-molecule microarray, fluorescence 635/667 (AID 1087); conditions: higher = more signal;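 also: score merges spot fluorescence at 667nm with spot signal to noise ratio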
[11] = test system: PRMT1 (protein arginine N-methyltransferase 1); test: PRMT1 binders on small-molecule microarrays, primary screen, biochemical, small-molecule microarray, 635 nm fluorescence (AID 1088); conditions: small-molecule microarray binding, higher = more signal;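 also: binding of Prmt1 protein to compounds spotted on small-molecule microarray slides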
[12] = yeast growth modulation, basal conditions, primary screen, YJM789 clinical isolate, OD600, 24 h (AID 1089);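 also: growth of clinical yeast isolate S. cerevisiae YJM 789 seeded 1000 cells per well; test concentration not given here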; conditions: S. cerevisiae YJM789 growth, higher = more signal, called active from +8 up or from −8 down
[13] = fission yeast growth modulation, primary screen, strain 972, OD600, 24 h, no modulator (AID 1090);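 also: basal condition with compound alone and no growth modifier present; test concentration not given here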; conditions: S. pombe 972 growth, higher = more signal, called active from +8 up or from −8 down
[14] = S. cerevisiae growth modulation with rapamycin, primary screen, strain BY4716, OD600, 96 h (AID 1091); conditions: higher = more signal, called active from +8 up or from −8 down; also: test concentration not given here
[15] = biological target: Torsin-1A-interacting protein 2 (Homo sapiens) (UniProt Q8NFQ8); test: LULL1 binders on small-molecule microarray, primary screen, cell lysate, human LULL1 lysate, 635/667 nm fluorescence (AID 1092); conditions: hLULL1 lysate binding, 635 nm fluorescence, higher = more signal;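 also: probe is lysate of COS7 cells overexpressing human LULL1; score merges per-feature 667 nm fluorescence with signal-to-noise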
Chain of Torsin-1A-interacting protein 2 (Homo sapiens) (Q8NFQ8 whole entry, looked up): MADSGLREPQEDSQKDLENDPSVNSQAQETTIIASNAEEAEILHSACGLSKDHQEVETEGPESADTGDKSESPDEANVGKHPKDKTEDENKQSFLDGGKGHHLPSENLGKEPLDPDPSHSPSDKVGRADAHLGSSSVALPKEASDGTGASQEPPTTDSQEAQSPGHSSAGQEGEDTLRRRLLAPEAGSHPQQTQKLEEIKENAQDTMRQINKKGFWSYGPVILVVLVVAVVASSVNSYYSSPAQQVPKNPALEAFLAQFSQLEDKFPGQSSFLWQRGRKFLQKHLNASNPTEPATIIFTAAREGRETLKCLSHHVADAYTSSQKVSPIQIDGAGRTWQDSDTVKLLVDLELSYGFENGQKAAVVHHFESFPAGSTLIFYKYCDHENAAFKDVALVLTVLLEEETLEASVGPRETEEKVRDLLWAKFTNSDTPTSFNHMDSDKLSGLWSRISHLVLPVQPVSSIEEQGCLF

[16] = E. coli growth modulation, two-sided OD650, primary screen, E. coli filamentation project, strain DRC41, 24 h (AID 1093); conditions: OD650, 24 h, higher = more signal, called active from +8 up or from −8 down;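 also: MC1000 strain lacking acrAB efflux and sulA so SOS filamentation is blocked; test concentration not given here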
[17] = small-molecule microarray binders of probe aLefty2, primary screen, biochemical, biotinylated probe, 635/667 nm fluorescence (AID 1094); conditions: higher = more signal;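 also: score merges spot fluorescence near 667 nm with spot signal-to-noise ratio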
[18] = test system: Noggin (protein binding on small-molecule microarray); test: Noggin binders on small-molecule microarray, primary screen, biochemical, 635/667 nm fluorescence (AID 1095); conditions: 635 nm fluorescence, higher = more signal;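 also: score merges 667 nm feature fluorescence with signal to noise over triplicate slides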
[19] = biological target: Neurogenic locus notch homolog protein 3 (Homo sapiens) (UniProt Q9UM47); test: NOTCH3 binders on small-molecule microarray, primary screen, biochemical, 635/667 nm fluorescence (AID 1096); conditions: NOTCH3 binding, 635 nm fluorescence, higher = more signal
Chain of Neurogenic locus notch homolog protein 3 (Homo sapiens) (Q9UM47 whole entry, looked up): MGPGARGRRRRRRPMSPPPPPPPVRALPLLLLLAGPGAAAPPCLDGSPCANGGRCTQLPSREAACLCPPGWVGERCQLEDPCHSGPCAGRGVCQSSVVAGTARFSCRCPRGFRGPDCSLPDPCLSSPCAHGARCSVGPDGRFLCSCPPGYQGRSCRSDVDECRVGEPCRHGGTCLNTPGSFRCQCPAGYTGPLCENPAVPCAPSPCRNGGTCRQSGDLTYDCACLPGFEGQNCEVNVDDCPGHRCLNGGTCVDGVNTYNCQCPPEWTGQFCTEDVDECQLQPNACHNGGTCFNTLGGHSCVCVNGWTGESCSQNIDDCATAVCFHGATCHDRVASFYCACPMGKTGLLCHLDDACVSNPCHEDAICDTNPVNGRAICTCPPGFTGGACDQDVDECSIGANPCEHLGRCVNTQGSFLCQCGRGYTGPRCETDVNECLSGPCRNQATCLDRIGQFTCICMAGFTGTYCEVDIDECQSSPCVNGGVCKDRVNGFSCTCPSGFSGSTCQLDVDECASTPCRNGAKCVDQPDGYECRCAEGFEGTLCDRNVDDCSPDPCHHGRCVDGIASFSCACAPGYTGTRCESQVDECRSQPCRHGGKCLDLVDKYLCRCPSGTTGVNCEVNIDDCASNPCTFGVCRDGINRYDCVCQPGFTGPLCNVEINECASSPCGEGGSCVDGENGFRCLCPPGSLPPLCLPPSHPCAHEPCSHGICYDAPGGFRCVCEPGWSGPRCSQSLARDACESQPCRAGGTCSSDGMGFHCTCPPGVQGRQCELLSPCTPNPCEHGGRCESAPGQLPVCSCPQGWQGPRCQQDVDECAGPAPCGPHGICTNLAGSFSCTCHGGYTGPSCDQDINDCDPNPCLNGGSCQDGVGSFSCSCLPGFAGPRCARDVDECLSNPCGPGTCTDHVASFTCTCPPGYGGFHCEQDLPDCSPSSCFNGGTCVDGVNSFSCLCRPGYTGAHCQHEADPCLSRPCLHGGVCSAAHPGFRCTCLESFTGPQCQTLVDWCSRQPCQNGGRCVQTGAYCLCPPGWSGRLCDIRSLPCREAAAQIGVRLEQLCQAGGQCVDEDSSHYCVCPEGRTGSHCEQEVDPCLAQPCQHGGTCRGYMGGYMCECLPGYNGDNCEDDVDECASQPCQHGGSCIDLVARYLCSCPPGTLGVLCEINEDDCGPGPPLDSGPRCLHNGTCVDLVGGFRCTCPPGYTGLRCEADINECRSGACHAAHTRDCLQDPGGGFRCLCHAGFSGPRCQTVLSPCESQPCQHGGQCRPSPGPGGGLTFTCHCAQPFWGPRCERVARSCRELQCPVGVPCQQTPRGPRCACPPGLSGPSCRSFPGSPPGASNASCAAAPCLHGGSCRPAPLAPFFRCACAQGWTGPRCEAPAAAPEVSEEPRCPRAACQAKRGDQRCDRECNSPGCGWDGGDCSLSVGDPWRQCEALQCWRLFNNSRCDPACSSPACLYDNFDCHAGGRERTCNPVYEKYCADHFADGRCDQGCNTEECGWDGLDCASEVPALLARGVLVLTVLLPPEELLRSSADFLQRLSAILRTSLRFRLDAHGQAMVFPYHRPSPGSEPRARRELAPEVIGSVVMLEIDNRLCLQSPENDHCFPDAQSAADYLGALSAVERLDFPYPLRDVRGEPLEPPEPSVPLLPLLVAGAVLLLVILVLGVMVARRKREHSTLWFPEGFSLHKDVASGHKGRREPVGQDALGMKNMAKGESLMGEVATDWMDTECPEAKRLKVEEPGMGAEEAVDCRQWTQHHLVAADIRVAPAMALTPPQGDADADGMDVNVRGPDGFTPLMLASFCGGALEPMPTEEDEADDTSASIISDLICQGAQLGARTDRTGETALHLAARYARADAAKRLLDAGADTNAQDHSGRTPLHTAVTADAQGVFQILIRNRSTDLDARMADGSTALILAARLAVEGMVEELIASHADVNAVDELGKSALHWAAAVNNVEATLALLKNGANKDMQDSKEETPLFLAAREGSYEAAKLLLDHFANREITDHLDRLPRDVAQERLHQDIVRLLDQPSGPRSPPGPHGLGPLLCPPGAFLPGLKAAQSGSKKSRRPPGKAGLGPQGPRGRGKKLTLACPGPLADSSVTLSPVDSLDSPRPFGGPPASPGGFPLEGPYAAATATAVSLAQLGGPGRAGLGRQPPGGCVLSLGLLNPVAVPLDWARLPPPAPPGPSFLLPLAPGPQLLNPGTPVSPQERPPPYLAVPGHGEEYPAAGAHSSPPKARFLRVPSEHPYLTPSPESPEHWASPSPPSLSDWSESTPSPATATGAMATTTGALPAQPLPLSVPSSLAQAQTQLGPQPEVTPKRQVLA

[20] = small-molecule microarray binders of probe aEGFR, primary screen, biochemical, biotinylated probe, 635/667 nm fluorescence (AID 1097); conditions: higher = more signal;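 also: probe is a biotinylated anti-EGFR antibody binding compounds printed on slides; score combines fluorescence near 667 nm and signal to noise of each spot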

For `C=C(CCCC)/C(=C/C[C@H](OC(=O)c1ccncc1)c1ccccc1OCCO)c1cc(C(=O)OC)ccc1OC`, the composite z-score [1] was -0.17, the composite z-score [2] was 0.963 and the composite z-score [3] was -0.0591. For the same compound, the composite z-score [4] was 0.845, the composite z-score [5] was 0.101 and the composite z-score [6] was -0.217. For the same compound, the composite z-score [7] was 0.787, the z-score [8] was 0.908 (inactive) and the composite z-score [9] was 0.416. For the same compound, the composite z-score [10] was -0.0237, the composite z-score [11] was 1.34 and the z-score [12] was 0.47 (inactive). The z-score [13] was 0.333 (inactive), the z-score [14] was 1.42 (inactive) and the composite z-score [15] was 2.31. For the same compound, the z-score [16] was 0.588 (inactive), the composite z-score [17] was -0.0942 and the composite z-score [18] was 0.502. It also gave a composite z-score [19] of 0.647 and a composite z-score [20] of -0.15.
`CCCCCCc1nc(Cc2cc(OC)c(OC)c(OC)c2)cc2c1[Si](C(C)C)(C(C)C)O[C@H]2c1ccccc1` showed a composite z-score [1] of -0.557, a composite z-score [2] of 0.251 and a composite z-score [3] of -0.0599. The composite z-score [4] was 0.0804, the composite z-score [5] was 0.191 and the composite z-score [6] was -0.0387. For the same compound, the composite z-score [7] was -0.712, the z-score [8] was -0.361 (inactive) and the composite z-score [9] was 0.0506. The composite z-score [10] was 0.0677, the composite z-score [11] was 0.811 and the z-score [12] was 0.153 (inactive). For the same compound, the z-score [13] was 0.87 (inactive), the z-score [14] was 0.0217 (inactive) and the composite z-score [15] was -0.0751. For the same compound, the z-score [16] was -1.41 (inactive), the composite z-score [17] was -0.176 and the composite z-score [18] was 0.619. The composite z-score [19] was 0.819 and the composite z-score [20] was -0.0975.
Work on `CCCCCC1=C2CNC(CC(C)C)(C(=O)OC)C=C2C(C)C1=O` (stereo not given) yielded a composite z-score [1] of 1.08, a composite z-score [2] of -0.176 and a composite z-score [3] of 0.185. For the same compound, the composite z-score [4] was 0.0051, the composite z-score [5] was 0.122 and the composite z-score [6] was 1.01. The composite z-score [7] was 0.568, the z-score [8] was 0.51 (inactive) and the composite z-score [9] was 0.404. The composite z-score [10] was 3.31, the composite z-score [11] was 1.51 and the z-score [12] was 0.298 (inactive). The z-score [13] was 0.421 (inactive), the z-score [14] was 0.22 (inactive) and the composite z-score [15] was 2.87. The z-score [16] was -0.415 (inactive), the composite z-score [17] was 0.0887 and the composite z-score [18] was -0.272. For the same compound, the composite z-score [19] was 0.225 and the composite z-score [20] was -0.126.
`CCCC=C(CCC)[C@@H](NC(=O)OCC(C)C)c1ccc(C(=O)OC)cc1` showed a composite z-score [1] of -0.443, a composite z-score [2] of 0.477 and a composite z-score [3] of -0.0596. It also gave a composite z-score [4] of 0.161, a composite z-score [5] of 0.638 and a composite z-score [6] of 0.224. The composite z-score [7] was 0.362, the z-score [8] was -0.705 (inactive) and the composite z-score [9] was 0.107. The composite z-score [10] was 2.35, the composite z-score [11] was 0.586 and the z-score [12] was -0.245 (inactive). For the same compound, the z-score [13] was 0.354 (inactive), the z-score [14] was -0.894 (inactive) and the composite z-score [15] was 0.893. The z-score [16] was 0.0664 (inactive), the composite z-score [17] was 0.0506 and the composite z-score [18] was 0.421. For the same compound, the composite z-score [19] was 0.621 and the composite z-score [20] was -0.123.
For `CCOC(=O)C[C@H]1[C@H](OC(=O)c2cc3ccccc3oc2=O)[C@@H](NC(=O)CC(C)C)c2cc(OCCCO)ccc2N1C(=O)Cc1ccc(OC)cc1`, the composite z-score [1] was -0.699, the composite z-score [2] was -0.115 and the composite z-score [3] was -0.114. For the same compound, the composite z-score [4] was 0.499, the composite z-score [5] was 0.508 and the composite z-score [6] was 0.324. The composite z-score [7] was 0.49, the z-score [8] was -0.509 (inactive) and the composite z-score [9] was 0.479. For the same compound, the composite z-score [10] was -0.201, the composite z-score [11] was 1.14 and the z-score [12] was -0.238 (inactive). For the same compound, the z-score [13] was -0.462 (inactive), the z-score [14] was 0.052 (inactive) and the composite z-score [15] was 1.3. The z-score [16] was -0.479 (inactive), the composite z-score [17] was -0.165 and the composite z-score [18] was 0.322. It also gave a composite z-score [19] of 0.924 and a composite z-score [20] of -0.0973.

From PubChem BioAssay
